# Test results as given in ChEMBL document CHEMBL1157539, “Thousands of chemical starting points for antimalarial lead identification” (Nature, 2010).
# “And” between values parts separate entries of the source, which are not always exact repeats. Equal entries are not always repeated.
# What was measured:
# Format in all cases: functional
# Plasmodium falciparum [1] = test: GSK_TCMDC: Inhibition of Plasmodium falciparum 3D7 in whole red blood cells, using parasite LDH activity as an index of growth. Test compounds present at 2uM
# Plasmodium falciparum [2] = test: GSK_TCMDC: Inhibition of Plasmodium falciparum Dd2 in whole red blood cells, using parasite LDH activity as an index of growth. Test compounds present at 2uM
# HepG2 = test: GSK_TCMDC: Percent inhibition of human HepG2 cell line. Test compounds present at 10uM.
SMILES,Inhibition (Plasmodium falciparum [1]),Inhibition (Plasmodium falciparum [2]),Inhibition (HepG2)
CC(C)C[C@H](Nc1ccc(C#N)c2ccccc12)C(=O)N[C@@H]1CCCc2ccccc21.O=C(O)C(F)(F)F,99%,100%,38%
CCCCCc1cc(O)c2c(c1)OC(C)(C)CC2C1=CCN(Cc2cnc3ccccc3c2)CC1.Cl.O (stereo not drawn),98%,98%,27%
Cc1cc(N)nc2cc(CNCCc3ccccc3Br)ccc12.Cl,100%,93%,47%
COc1coc(C(=O)NC2CCN(CC3(c4ccc(Cl)cc4)CCC3)CC2)c1OC,96%,96%,2%
O=C(/C=C/c1ccccc1O)NC1CCC(CN2CCC(c3c[nH]c4ccccc34)CC2)CC1 (stereo not drawn),100%,45% and 73%,11% and 22%
CCCCCCc1cc(O)c2c3c(c(=O)oc2c1)CCN(C)C3,99%,66%,0%
Cl.OC(CNC1CCCCCC1)c1ccc(Cl)c(Cl)c1 (stereo not drawn),99%,98%,0%
C=C[C@H]1CN2CC[C@H]1C[C@H]2[C@H](O)c1ccnc2ccccc12 [CINCHONIDINE],100%,3%,9%
COc1cccc(C2(C)CCN(CCCCNC(=O)c3ccc(NC(=O)c4ccc(Cl)cc4)cc3)CC2)c1.Cl,97%,72%,19%
CNCC(O)c1cc(Cl)c(Cl)cc1C.Cl (stereo not drawn),98%,88%,0%
COc1ccc(CC(C)NCC(O)c2cccc(Cl)c2)cc1C (stereo not drawn),89%,78%,11%
